Assay results: PubChem BioAssay (NCATS)
Inconclusive results are not listed. Calls of active or inactive are those of the source. Unless noted, the call rests on the fitted dose curve; in most records, active means well fitted curve in the direction sought with a large enough effect; inconclusive means small, poorly fitted or top-dose-only effect, or another doubt; inactive means no such curve, though single readings can be large; an effect the other way counts as inactive or inconclusive.

How the values were obtained:
[1] = Cell Viability - BJ (AID 421; calls by dose curve;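 further: potency means the concentration at half of the fitted maximal effect; cells exposed to compound for 40 hours at 37 °C before readout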); settings: BJ fibroblast viability, qHTS
Outline: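 Cytotoxicity in human BJ foreskin fibroblasts is scored as loss of cellular ATP after a 40-hour exposure, measured by luciferase luminescence. Controls are DMSO and 100 uM tamoxifen.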

[2] = Cell Viability - Jurkat (AID 426;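 active means dose-dependent loss of cell ATP signal giving a full or clear fitted curve, ranked by lower potency value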;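 further: potency means the concentration at half of the fitted maximal effect; cells exposed to compound for 40 hours at 37 °C before ATP read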); settings: qHTS
Outline: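 Cytotoxicity taken as drop in cellular ATP (CellTiter-Glo luminescence, 20 min room temperature) after 40 hr, 37C treatment of 5000 Jurkat Clone E6-1 cells per well; concentration-response fitted with Hill equation for AC50.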

[3] = Cell Viability - Hek293 (AID 427;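 active means compounds whose dose-response curve shows a full or clear partial loss of cell viability, called from curve shape rather than a numeric limit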;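 further: potency means the concentration at half of the fitted maximal effect; cells exposed to compound for 40 hours at 37 °C before reading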); settings: qHTS
Outline: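 qHTS, human embryonic kidney (adenovirus-transformed) cells; 40 hr cpd, 37 °C; CellTiter-Glo ATP luminescence. Norm: DMSO = 0, 100 uM tamoxifen = 100% inhibition. Hill-fit AC50.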

[4] = Cell Viability - HepG2 (AID 433; calls by dose curve;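 further: potency means the concentration at half of the fitted maximal effect; cells exposed to compound for 40 hours; potency for ATP loss meaning cytotoxicity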); settings: qHTS
Outline: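 Cytotoxicity read as ATP loss (CellTiter-Glo luminescence) after 40 hr compound exposure of HepG2, 1500 cells/well, 37 °C. AC50 by Hill equation; 0% set by DMSO, 100% inhibition by 100 uM tamoxifen.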

[5] = Cell Viability - MRC5 (AID 434; calls by dose curve;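 further: potency means the concentration at half of the fitted maximal effect; cells exposed to compound for 40 hours at 37 °C; potency reflects cytotoxicity seen as loss of intracellular ATP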); settings: MRC5 lung fibroblast viability, qHTS
Outline: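 ATP luminescence read-out (CellTiter-Glo, 20 min RT) after 40 hr, 37 °C compound exposure of 1500 MRC5 cells/well. Data normalized to DMSO (basal) and 100 uM tamoxifen (100% inhibition); AC50 from standard Hill equation.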

[6] = Cell Viability - N2a (AID 540); settings: N2a mouse neuroblastoma cell viability; at 92.2 µM (top of the series);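 further: plate controls were DMSO alone for no effect and tamoxifen control for full effect; nearly all actives have a fitted effect of over 45% in size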
Outline: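 CellTiter-Glo ATP luminescence, read 20 min after reagent at room temperature, reported viability following 40 h compound treatment at 37 °C. N2a mouse neuroblastoma cells seeded 1500/well; Hill equation gave AC50.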

[7] = Cell Viability - NIH 3T3 (AID 541); settings: NIH 3T3 cell viability, qHTS; at 92.2 µM (top of the series);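 further: cells exposed to compound for 40 hours; plate controls were DMSO alone for no effect and tamoxifen positive control for full effect; nearly all actives have a fitted effect of over 25% in size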
Outline: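 Intracellular ATP (CellTiter-Glo luminescence, 20 min at room temperature) measured after 40 hr compound exposure at 37 °C of 1000 NIH 3T3 mouse fibroblasts/well in complete medium; AC50 derived by Hill-equation modelling of qHTS concentration-response curves.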

[8] = Cell Viability - H-4-II-E (AID 543);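 further: cells exposed to compound for 40 hours; on the % scale 0 is the no-effect control and ±100 the full control effect; nearly all actives have a fitted effect of over 35% in size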
Outline: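 CellTiter-Glo luminescence (intracellular ATP) measured after 40 h compound exposure at 37 °C in H-4-II-E rat hepatoma cells seeded at 1500/well. Values are AC50s fitted with the standard Hill equation.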

[9] = Cell Viability - SH-SY5Y (AID 544);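 further: cells exposed to compound for 40 hours; 0% = DMSO alone and -100% = 100 µM tamoxifen; nearly all actives have a fitted effect of over 55% in size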
Outline: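 Cytotoxicity measured via ATP-dependent luciferase luminescence (CellTiter-Glo) following 40 h, 37 °C exposure of 1500 SH-SY5Y cells per well. Concentration-response data were fitted with the standard Hill equation to give AC50.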

[10] = Cell Viability - Renal Proximal Tubule (AID 545);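 further: cells exposed to compound for 40 hours; 0% = DMSO only and -100% = 100 µM tamoxifen; nearly all actives have a fitted effect of over 40% in size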
Outline: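 Viability taken as intracellular ATP (CellTiter-Glo luminescence) after 40 hr, 37 °C compound treatment of primary proximal tubule cells from rat kidney, 1000 cells/well; Hill-equation fits of qHTS concentration-response data gave AC50.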

[11] = Cell Viability - Mesenchymal (AID 546);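 further: cells exposed to compound for 40 hours before reading; 0% = DMSO only and -100% = 100 µM tamoxifen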
Outline: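 Human renal mesenchymal cells (glomerulus-derived), 1000 cells/well, 5 hr 37 °C pre-incubation; compound 40 hr, 37 °C; CellTiter-Glo, 20 min RT; luminescence; AC50 via Hill equation.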

[12] = Cellular Toxicity (caspase-3) HepG2 (AID 654);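 further: cells exposed to compound for 16 hours before reading; 0% = DMSO alone and 100% = caspase signal from 100 µM tamoxifen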
Outline: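 Caspase 3/7 activation is measured as a luminescence increase (aminoluciferin substrate) after 16 h compound exposure of human hepatocarcinoma HepG2 cells. AC50 values are Hill fits, scaled between DMSO baseline and 100 uM tamoxifen stimulation.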

[13] = Cellular Toxicity (caspase-3) Jurkat (AID 655);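 further: cells exposed to compound for 16 h at 37 °C before reading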
Outline: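 Luminescent Caspase-Glo 3/7 read-out (20 min, room temperature) after 16 h compound treatment at 37 C of 5000 Jurkat cells per well. AC50 derived by Hill-equation fitting, scaled between DMSO basal and 100 uM tamoxifen stimulation.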

[14] = Cellular Toxicity (caspase-3) HUV-EC-C (AID 656);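 further: 0% = DMSO basal and 100% = 100 µM tamoxifen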
Outline: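 Luminescent Caspase-Glo 3/7 readout after 16 h, 37 °C compound exposure of HUV-EC-C endothelial cells, 1000 per well, complete medium. AC50 derived by Hill fitting, with DMSO as baseline and 100 uM tamoxifen as full activation.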

[15] = Cellular Toxicity (caspase-3) SHSY5Y (AID 657)
Outline: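 Luminescent Caspase-Glo 3/7 read-out, 1 hr room temperature, follows 16 hours of compound treatment of SH-SY5Y cells at 37 °C. Normalization: DMSO basal, 10 uM staurosporine as 100%; AC50 values from Hill-equation concentration-response fits.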

[16] = Cellular Toxicity (caspase-3) BJ (AID 658);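 further: 0% = DMSO basal and 100% = 10 µM staurosporine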
Outline: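 qHTS, BJ fibroblasts, 1000 cells/well; 5 hr preincubation, 16 hr compound, 37 °C; Caspase-Glo 3/7 reagent, 1 hr RT; luminescence. DMSO = 0%, 10 uM staurosporine = 100%. Hill-equation AC50.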

[17] = Cellular Toxicity (caspase-3) MRC-5 (AID 659);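 further: 0% = DMSO basal and 100% = 10 µM staurosporine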
Outline: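 MRC-5 fibroblasts, 1500/well; 16 h cpd, 37 °C; Caspase-Glo 3/7, 1 h RT; lumi read. Norm: DMSO = 0%, 10 uM staurosporine = 100%. Hill-fit AC50 from qHTS conc-response.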

[18] = Cellular Toxicity (caspase-3) Mesangial (AID 660);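 further: combined caspase 3 and 7 activity read by Caspase-Glo luminescence; cells exposed to compound for 16 h before the caspase read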
Outline: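 Caspase 3/7 activation measured by Caspase-Glo 3/7 luminescence (20 min, room temperature) following 16 h exposure of mesangial cells (1000/well); AC50 from Hill-equation fit, normalized to DMSO and 100 uM tamoxifen.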

[19] = Cellular Toxicity (caspase-3) SK-N-SH (AID 661);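 further: 0% = DMSO basal and 100% = 10 µM staurosporine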
Outline: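 Caspase 3/7 activation was read by luminogenic substrate cleavage after 16 hour treatment of SK-N-SH cells. Signal was scaled between DMSO and 10 uM staurosporine, and concentration-response data were fitted with the Hill equation for AC50.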

[20] = Cellular Toxicity (caspase-3) H-4-II-E (AID 663);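 further: cells exposed to compound for 16 hr before readout; 0% = DMSO basal and 100% = 100 µM tamoxifen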
Outline: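 H-4-II-E rat hepatoma, 1500 cells/well, 5 hr settle at 37 °C; compound 16 hr, 37 °C, complete medium; Caspase-Glo 3/7, 20 min RT; luminescence. DMSO = 0%, 100 uM tamoxifen = 100%; Hill-equation AC50.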

[21] = Cellular Toxicity (caspase-3) Hek293 (AID 664);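 further: cells exposed to compound for 16 h at 37 °C before readout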
Outline: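 Concentration-response qHTS: caspase 3/7 activation measured by luminescent aminoluciferin substrate cleavage after 16 h compound exposure of Hek 293 cells. AC50 from Hill equation, with DMSO as basal and 100 uM tamoxifen as 100%.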

[22] = Cellular Toxicity (caspase-3) N2a (AID 665);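 further: compound exposure lasted 16 h at 37 °C before readout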
Outline: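 Caspase-3/7 activation measured as luminescence from Caspase-Glo reagent (1 h, room temperature) after 16 h compound exposure of mouse N2a cells. AC50 values from Hill-equation concentration-response, scaled between DMSO and 10 uM staurosporine.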

CCOc1cc(C=O)ccc1O
inactive: Potency [1] > 92 µM | Potency [2] > 92 µM | Potency [3] > 92 µM | Potency [4] > 92 µM | Potency [5] > 92 µM | activity change, negative = cytotoxicity [6] -1.75% | activity change, negative = cytotoxicity [7] 1.57% | outcome [8] | outcome [9] | outcome [10] | outcome [11] | outcome [12] | outcome [13] | outcome [14] | outcome [15] | outcome [16] | outcome [17] | outcome [18] | outcome [19] | outcome [20] | outcome [21] | outcome [22]
